Compound activity (PubChem BioAssay)
Giardia FBPA inh – inhibitors of Giardia lamblia fructose-1,6-bisphosphate aldolase | purified Giardia FBPA | AID 2451 | A8B2U2 | 290,000 compounds, 0.71% hits | Potency, µM (doses to about 59.6 µM), hits mostly inhibitors; note: nearly all actives have a fitted effect of over 55% in size
Target sequence (A8B2U2 whole entry, looked up): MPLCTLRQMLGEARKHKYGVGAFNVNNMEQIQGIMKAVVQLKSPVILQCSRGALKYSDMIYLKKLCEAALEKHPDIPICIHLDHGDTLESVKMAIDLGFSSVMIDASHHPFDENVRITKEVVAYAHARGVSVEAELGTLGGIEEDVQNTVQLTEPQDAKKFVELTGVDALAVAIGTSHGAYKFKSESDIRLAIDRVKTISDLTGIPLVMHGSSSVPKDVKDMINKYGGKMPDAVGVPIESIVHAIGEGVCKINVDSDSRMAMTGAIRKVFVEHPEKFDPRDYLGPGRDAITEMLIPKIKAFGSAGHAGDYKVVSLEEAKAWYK
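Giardia FBPA (40 nM reagent) was preincubated 10 min at RT with compound (up to 57.5 uM final), then substrate plus GAPDH/TPI/NAD/arsenate coupling system with diaphorase/resazurin was added; resorufin fluorescence (525/598 nm) was read after 20 min.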
Pf growth 48h – P. falciparum growth inhibition at 48 hours (one generation); Potency, µM (doses to about 28.7 µM), usual class: inhibitors; P. falciparum luciferase growth in erythrocytes, 48 h; 310,000 compounds, 5.9% hits
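Compounds are pin-transferred into medium, infected erythrocytes (2% hematocrit, 0.1% parasitemia final) are added, and plates sit one parasite generation at 37 C in 5% CO2. Detection reagent is then added and luminescence measured.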
Pf growth 96h – P. falciparum growth inhibition at 96 hour, primary screen for plastid delayed-death inhibitors | 320,000 compounds, 6.9% hits | Potency, µM (titrated, usually from 28.7 µM), actives largely listed as inhibitors | P. falciparum luciferase reporter growth, 96 h | AID 504834
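Two parasite generations (96 h, 37 C, 5% CO2) of compound exposure in infected erythrocytes (0.05% parasitemia, 2% hematocrit). Luciferase-reporter P. falciparum; decreased luminescence indicates inhibited growth, aimed at apicoplast-acting delayed death.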
Sm TGR inh – inhibitors of Schistosoma mansoni thioredoxin glutathione reductase. purified TGR, DTNB reduction, TNB absorbance 405 nm. Potency, µM (titrated, usually from 114 µM), hits mostly inhibitors. 360,000 compounds, 3% hits; note: nearly all actives have a fitted effect of over 60% in size
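TGR 20 nM + NADPH 100 uM (dispensed conc.), cpd preinc 15 min RT; start with NADPH (500 uM addition) then DTNB (15 mM addition). Kinetic TNB absorbance, 405 nm filter. Four-parameter Hill fit across titration.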
HCMV inh – inhibitors of human cytomegalovirus; HFF cells, HCMV-luciferase reporter, 72 h; active compounds read low; activity change, negative = inhibition, % at 57.5 µM; 410,000 compounds, 4.5% hits; in the data active = activity change below about -60%; inconclusive = no clear call, values can overlap the other calls; inactive = above about -39%
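Steps: HFFs plated, 16 h 37C; compounds added; HCMV-luciferase added to MOI 1 PFU/cell; 72 h 37C; OneGlo reagent, 5 min room temperature; luminescence read, normalized to controls.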
Each line names hits and unclear results; the compound was inactive in the other large screens. Sampled rows, rich in hits. Any-hit rate of the full collection: about 14%. Unless noted, calls come from the whole dose curve; as a rule, active = well fitted curve in the direction sought with a large enough effect; inconclusive = small, poorly fitted or top-dose-only effect, or another doubt; inactive = no such curve, though single readings can be large; an effect the other way counts as inactive or inconclusive.

CCC(=O)NC(c1ccccc1)c1c(OC(C)=O)ccc2ccccc12 (centres undefined)	Pf growth 48h inconclusive, Pf growth 96h 10µM
COc1ccccc1-c1ccc2ncnc(Nc3ccccc3)c2c1	none (no result: Pf growth 48h, Pf growth 96h, Sm TGR inh, HCMV inh)
O=[N+]([O-])c1ccc(N2CCNCC2)cc1Sc1nc2ccccc2[nH]1	Pf growth 48h inconclusive, Pf growth 96h inconclusive
Cc1cc(C)nc(Sc2nc(Nc3ccccc3)nc(Sc3nc(C)cc(C)n3)n2)n1	Pf growth 48h inconclusive, Pf growth 96h inconclusive, HCMV inh -72.4
O=C(CCS(=O)(=O)Cc1ccccc1)Nc1nc2c(s1)CCCC2	HCMV inh -61
CS(=O)(=O)c1ccc(Sc2nc3ccccc3[nH]2)c([N+](=O)[O-])c1	Pf growth 48h inconclusive, Pf growth 96h inconclusive, HCMV inh inconclusive
Cc1ccc(C(=O)CCNc2ccccc2)o1	Sm TGR inh 25.1µM (no result: Pf growth 96h)
O=C(Nc1ccccc1)c1nc[nH]c1C(=O)O	Sm TGR inh inconclusive (no result: Giardia FBPA inh, Pf growth 48h, Pf growth 96h)
CCCCN(C)CC(O)Cn1cc(/C=C/C(=O)c2ccc(Br)cc2)c2ccccc21 (centres undefined)	HCMV inh -107.0 (no result: Giardia FBPA inh, Pf growth 48h, Pf growth 96h)
CCOc1ccc(C(c2c(O)cc(C)n(CCOC)c2=O)N2CCN(c3ccccc3)CC2)cc1 (centres undefined)	Sm TGR inh 6.3µM (no result: Giardia FBPA inh, Pf growth 48h, Pf growth 96h)
CCOc1ccc(N2C(=O)CC(N3CCN(c4ccc(F)cc4)CC3)C2=O)cc1 (centres undefined)	Sm TGR inh 45µM
C[C@@H]1CC2C3CCC4=CC(=O)C=C[C@]4(C)[C@@]3(F)[C@@H](O)C[C@]2(C)[C@@]1(O)C(=O)COC(=O)c1cccc(S(=O)(=O)O)c1 (some centres undefined)	none (no result: Giardia FBPA inh, Sm TGR inh, HCMV inh)
Cc1ccc(NC(=O)Cn2c(CCC(=O)O)ccc2-c2cccs2)cc1Cl	Sm TGR inh 25µM
CCc1oc(C(=O)O)cc1CN(CC)CC	none
CC1=C(C(=O)OCc2ccccc2)C(c2ccsc2)C(C#N)=C(N)O1 (centres undefined)	Pf growth 96h inconclusive
CCCCCCC(C)(C)c1ccc([C@@H]2C[C@H](O)CC[C@H]2CCCO)c(O)c1	Pf growth 48h 4.7µM, Pf growth 96h 5.2µM
Cc1cc(C)nc(NS(=O)(=O)c2ccc(NC(=O)Cc3ccccc3)cc2)n1	Pf growth 96h 13µM
CC1(C)CC(=O)C=C(c2ccc(-c3ccccc3)cc2)C1	none (no result: Giardia FBPA inh)
Cc1ccc(NC(=O)c2cc(S(=O)(=O)NCCC3=CCCCC3)ccc2F)cc1F	Pf growth 48h inconclusive, Pf growth 96h inconclusive, HCMV inh -71
COc1ccc(-c2coc3ccc(OC4OC(COC(C)=O)C(OC(C)=O)C(OC(C)=O)C4OC(C)=O)c(OC(C)=O)c3c2=O)cc1 (centres undefined)	none (no result: Pf growth 48h, Pf growth 96h, Sm TGR inh, HCMV inh)
CC1(C(=O)NCc2ccccc2)CN(S(C)(=O)=O)CC(=O)N1C1CC1 (centres undefined)	none (no result: Giardia FBPA inh, Pf growth 48h, Pf growth 96h, Sm TGR inh)
CCCCNC(=O)N[C@H]1CC[C@@]23CCCN2C(=O)CCC[C@H]3[C@H]1C	none (no result: Giardia FBPA inh, Pf growth 48h, Pf growth 96h, Sm TGR inh)
